Source: PubChem BioAssay AID1508600 (Functional Genomics Laboratory (NCATS/FGL), 2020)
The campaign covered roughly 53,000 sequences. About 3,700 (7%) were called active. The full list was thinned out, with actives kept by preference. Unmarked numbers belong to inactive results.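 How the source made its calls: active means gene knockdowns whose robust z-score for IL-1 alpha signal is at least 2 or at most -2, so actives lie on both sides; inactive means the rest.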

Test: Components of the Cytosolic LPS Sensing Pathway: Gene Identification via Genome-wide siRNA Screen;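 further: robust z of the log signal after scaling to non-targeting control siRNA wells of the plate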
Conditions: RAW264.7 macrophages, IL-1a HTRF, actives lie on both sides, screened at 100 nM (by protocol), cells primed 5 h with Pam3CSK4 first
Method in brief: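 Supernatant IL-1a by HTRF from RAW264.7 cells primed with Pam3CSK4 (5 hours) and transfected with LipidA (24 hour) after 48h siRNA knockdown at 100 nM; cell viability checked with CellTiter-Glo.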

Q: For CCUCGAGUUCGGAAACAGATT against Chd8, which z-score is on record?
A: -1.06

Q: With GCUAUCGUGAUAAUCUGGATT against Gxylt2 as the sequence, how does the z-score read?
A: -0.113

Q: Which z-score does the source give for GCCGAACUUCGGAAUUCUGTT against Nf1 here?
A: 2.08 (active)

Q: For GGACAGAUUCGACAAAGAGTT against Olfr1535, which z-score is on record?
A: -0.193

Q: With GGAAUUAAACCAUUUCAGUTT against Zbtb44 as the sequence, how does the z-score read?
A: 1.28

Q: Which z-score does the source give for GGCUAAAACAGGAAAUCUGTT against Mip here?
A: -0.398

Q: With GCCAGGAAUCACAAGAGCUTT against Mtg1 as the sequence, how does the z-score read?
A: 0.571

Q: Which z-score does the source give for CCAUUUUAACCAAUGGUGUTT against Olfr572 here?
A: -1.06

Q: Which z-score does the source give for GGCUUUUGGCUUCAACCCUTT against Slc39a14 here?
A: -2.24 (active)

Q: Which z-score does the source give for CAGGGCAAGGUGAUAUCUGTT against Olfr1411 here?
A: -0.428

Q: Which z-score does the source give for GCCCGCAUUCUUAUUCGAUTT against Tmem64 here?
A: -1.13

Q: For GGAUGAAGAAACAAGAAAGTT against Tmc1, which z-score is on record?
A: -2.46 (active)

Q: Which z-score does the source give for GCGGUAUGAGAAGGUUCCATT against Rap2a here?
A: 3.48 (active)

Q: Which z-score does the source give for GUUCCUCAGUAUGUUGCCATT against Olfr126 here?
A: -2.85 (active)

Q: With GGUGUCAGCUUACCAUUCATT against Triap1 as the sequence, how does the z-score read?
A: -0.329

Q: Which z-score does the source give for GGCUGACCUUCUGUGCUGATT against Olfr876 here?
A: -0.98

Q: Which z-score does the source give for “GGGUCUACGAAGAAUAGGGTT against Cxcl14” here?
A: 0.744

Q: For GCUGGGUUAUGAGAUUUCUTT against Tns2, which z-score is on record?
A: 2.26 (active)

Q: Which z-score does the source give for GCAUUAUUCAUAUGUUGGUTT against Fpr-rs4 here?
A: -0.318

Q: Which z-score does the source give for GGAGGUUUUUUUGUUUUGUTT against Serpinb13 here?
A: -0.614

Q: Which z-score does the source give for GCCAACCUCUGUGUGUAUUTT against Olfr1263 here?
A: 0.799

Q: With GAACGACAACCCGAUAAUGTT against Ttc9c as the sequence, how does the z-score read?
A: -0.141

Q: Which z-score does the source give for GGACAUCGAAGUCCAACACTT against Plekhm1 here?
A: -0.501

Q: For CCCAAAUAACAGAGAAAUGTT against St8sia6, which z-score is on record?
A: 0.818

Q: For GGACAUCAAGUUCUUGCCATT against Hspa5, which z-score is on record?
A: -0.478

Q: For GGUCACUAUCUCUGAUUUCTT against Bpifb2, which z-score is on record?
A: -1.38

Q: Which z-score does the source give for GGAAAAUGACACAGGUAUCTT against Entpd2 here?
A: -0.103

Q: With GGCCAAACAACUGGUGAAGTT against Nelfe as the sequence, how does the z-score read?
A: -0.832

Q: Which z-score does the source give for GGAGAACAGUUUCAAGAUGTT against Rnf152 here?
A: -0.487

Q: Which z-score does the source give for GGAAACCUUUACCAUAAACTT against Epdr1 here?
A: -2.35 (active)

Q: Which z-score does the source give for CCAAUCGUAAUGACAAUUCTT against Myo1d here?
A: -0.857

Q: With GGAGAAAUAGAUUCAGUGATT against Cep170 as the sequence, how does the z-score read?
A: -0.839

Q: With GCAAGGAGUUUAUGUGAGUTT against Olfr170 as the sequence, how does the z-score read?
A: 0.297

Q: For GGAAGAUGAAAGUUCCAUATT against Ankar, which z-score is on record?
A: 1.17

Q: Which z-score does the source give for GGAAGUCAGACAGAUUUAATT against Prss33 here?
A: 2.69 (active)

Q: With GGACAAGCUAAGCAUUGAGTT against Atp6ap1 as the sequence, how does the z-score read?
A: -1.45

Q: For GCCGACAACACAAAAUUAUTT against Vps26b, which z-score is on record?
A: 0.4

Q: With GGUUGAUGGGAAAACAAUATT against Rab11a as the sequence, how does the z-score read?
A: -0.6

Q: Which z-score does the source give for GGGACCUUUUCAGGACCUUTT against Ucp2 here?
A: -0.954

Q: With CGACCAUACGAAUGCGGCATT against Zfp865 as the sequence, how does the z-score read?
A: 0.498

Q: With GGAAAAAUAGGGUGUUUUGTT against Tdg as the sequence, how does the z-score read?
A: 1.96

Q: Which z-score does the source give for GCGUGAGCUUAAGAAGCAATT against Leng8 here?
A: 1.46

Q: With GGGCACACAUAUGACCGUUTT against Rrad as the sequence, how does the z-score read?
A: 0.261

Q: With GCCACUACUAAUAGCAUGUTT against 5330438I03Rik as the sequence, how does the z-score read?
A: -1.68

Q: For GGGAGGUUACUAUGGAGACTT against Mia, which z-score is on record?
A: 1.68

Q: For GGAAACUAAUUUCAAGCCUTT against Hat1, which z-score is on record?
A: 1.19

Q: For GGGAGACUGUGAAGCUUUATT against Elk4, which z-score is on record?
A: 3.22 (active)

Q: With GGAGACAGAAUUCAAAACUTT against P2ry1 as the sequence, how does the z-score read?
A: 0.0725

Q: With GGGUCAGCCAAAGGAAAAUTT against Nlrc3 as the sequence, how does the z-score read?
A: -0.193

Q: With GGAAGUAAAGAGGAUCUCATT against Vat1l as the sequence, how does the z-score read?
A: -0.678

Q: For GGAAAGACCUAAGCAAUUATT against Klhl28, which z-score is on record?
A: -0.287

Q: With CCAAACUUACAAAUAUGCGTT against Sgpp1 as the sequence, how does the z-score read?
A: 1.35

Q: With GGCCAUUACCCAUGAGACUTT against Cd63 as the sequence, how does the z-score read?
A: 0.997
